Values joined by “and” are separate entries in the source; they are usually repeats but may differ in a detail not shown here. Identical values can stand only once. Among all 5,500 compounds or so, about 2,000 (36%) were called active. Not shown: some 18% with an inconclusive outcome. Cut-off read from the data, not from the text of the source: active = normalized growth mostly below about 0.91 (no sharp cut-off); inconclusive = no clear call, values can overlap the other calls; inactive = mostly above about 0.92. Some of the results follow.
Assay: chemical genetic growth profiling, strain panel (AID 1159580);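 note: tested at 20 µM; growth read once vehicle control cultures reached saturation at 30 °C; 1 = growth at the plate median or of vehicle wells; lower values mean less growth of the strain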
Conditions: S. cerevisiae deletion strains, growth OD

Measured: normalized growth

CC(=O)Oc1cccc(O)c1
inactive: locus YAL021C, strain ccr4, active compounds read low 1 | locus YAL026C, strain drs2, active compounds read low 1.04 | locus YAL030W, strain snc1, active compounds read low 1.01 | locus YBL061C, strain skt5, active compounds read low 1.02 | locus YBR009C, strain hhf1, active compounds read low 1.01 | locus YBR021W, strain FUR4, active compounds read low 0.973 | locus YBR023C, strain chs3, active compounds read low 1.03 | locus YBR171W, strain sec66, active compounds read low 1.03 | locus YBR229C, strain ROT2, active compounds read low 1 | locus YBR231C, strain swc5, active compounds read low 1.03 | locus YBR279W, strain paf1, active compounds read low 1.02 | locus YCL011C, strain gbp2, active compounds read low 1.02 | locus YCL016C, strain dcc1, active compounds read low 1.01 | locus YCL029C, strain bik1, active compounds read low 1.01 | locus YCL069W, strain vba3, active compounds read low 1.03 | locus YCR088W, strain abp1, active compounds read low 1.02 | locus YDL005C, strain med2, active compounds read low 1.03 | locus YDL035C, strain GPR1, active compounds read low 1.01 | locus YDL040C, strain nat1, active compounds read low 1.02 | locus YDL074C, strain BRE1, active compounds read low 0.996 | locus YDL101C, strain DUN1, active compounds read low 1.01 | locus YDL134C, strain PPH21, active compounds read low 1.01 | locus YDL185W, strain tfp1, active compounds read low 1.03 | locus YDL192W, strain arf1, active compounds read low 1.02 | locus YDR001C, strain nth1, active compounds read low 1.02 | locus YDR069C, strain doa4, active compounds read low 1.03 | locus YDR101C, strain arx1, active compounds read low 0.996 | locus YDR137W, strain rgp1, active compounds read low 1.05 | locus YDR159W, strain sac3, active compounds read low 1.05 | locus YDR162C, strain NBP2, active compounds read low 1.02 | locus YDR195W, strain ref2 1.03 | locus YDR297W, strain sur2, active compounds read low 1.04 | locus YDR318W, strain mcm21, active compounds read low 1.01 | locus YDR334W, strain swr1, active compounds read low 1.01 | locus YDR335W, strain msn5, active compounds read low 1.01 | locus YDR388W, active compounds read low 1.02 | locus YDR392W, strain spt3, active compounds read low 1.01 | locus YDR502C, strain sam2, active compounds read low 1.03 | locus YEL003W, strain gim4, active compounds read low 1.02 | locus YEL037C, strain rad23, active compounds read low 1.02 | locus YEL061C, strain CIN8 (second series), active compounds read low 1.02 | locus YEL061C, strain CIN8, active compounds read low 1.01 | locus YER015W, strain faa2, active compounds read low 1.02 | locus YER110C, active compounds read low 1.03 | locus YER111C, strain swi4, active compounds read low 1.02 | locus YER155C, strain BEM2 (second series), active compounds read low 1.02 | locus YER155C, strain BEM2, active compounds read low 0.996 | locus YER167W, strain BCK2, active compounds read low 1 | locus YFR010W, strain ubp6, active compounds read low 1.04 | locus YGL078C, strain dbp3, active compounds read low 1.02 | locus YGL086W, strain mad1, active compounds read low 0.999 | locus YGL167C, strain pmr1, active compounds read low 1.02 | locus YGL173C, strain kem1, active compounds read low 1.04 | locus YGL227W, strain vid30, active compounds read low 1.02 | locus YGL240W, strain doc1, active compounds read low 1.02 | locus YGL248W, strain PDE1, active compounds read low 1.01 | locus YGL253W, strain hxk2, active compounds read low 1.02 | locus YGR078C, strain PAC10, active compounds read low 1 | locus YGR135W, strain pre9, active compounds read low 1.03 | locus YGR229C, strain SMI1, active compounds read low 1 | locus YGR252W, strain gcn5, active compounds read low 1.06 | locus YHR013C, strain ard1, active compounds read low 1.02 | locus YHR027C, strain rpn1, active compounds read low 1.02 | locus YHR030C, strain SLT2, active compounds read low 1.01 and 0.949 | locus YHR079C, strain IRE1 (second series), active compounds read low 1.01 | locus YHR079C, strain IRE1, active compounds read low 0.967 | locus YHR094C, strain hxt1, active compounds read low 1.01 | locus YHR129C, strain ARP1, active compounds read low 1.01 | locus YHR142W, strain chs7, active compounds read low 1.03 | locus YHR200W, strain rpn10, active compounds read low 1.02 | locus YIL066C, strain RNR3, active compounds read low 1 | locus YIL073C, strain SPO22, active compounds read low 1.04 | locus YIL125W, strain kgd1, active compounds read low 1.01 | locus YIR030C, strain dcg1, active compounds read low 1.01 | locus YJL092W, strain hpr5, active compounds read low 1.02 | locus YJL095W, strain BCK1 (second series), active compounds read low 1.02 | locus YJL095W, strain BCK1, active compounds read low 1.01 and 0.974 | locus YJL115W, strain asf1, active compounds read low 1.01 | locus YJL129C, strain trk1, active compounds read low 1.04 | locus YJL134W, strain LCB3, active compounds read low 1.01 | locus YJL154C, strain vps35, active compounds read low 1.02 | locus YJL164C, strain tpk1, active compounds read low 1.01 | locus YJL166W, strain qcr8, active compounds read low 1.03 | locus YJL168C, strain set2, active compounds read low 1.02 | locus YJL187C, strain SWE1 (second series), active compounds read low 1.01 | locus YJL187C, strain SWE1, active compounds read low 1.02 | locus YJR043C, strain POL32, active compounds read low 0.999 | locus YJR066W, strain TOR1, active compounds read low 0.96
